Among the data in ChEMBL document CHEMBL4513146, “CO-ADD screening of Karazin Kharkiv National University (Ukraine) compounds” are Inhibition values, retold here.

By Inhibition is commonly meant the relative decrease from the control value, in per cent.

Molecules are shown by their SMILES. Measured potencies and affinities stand elsewhere.

The subject of the assay is Candida albicans. Conditions: Concentration 32 ug.mL-1; ASSAY_TEST Inhibition of Fungal Growth; detection method Absorption (OD530).
Consider `COc1cccc(Oc2nccn3c(=O)n(CC(=O)Nc4ccc5c(c4)OCCO5)nc23)c1`, for which the Inhibition is 7.65%. `CCc1nnc2c(SCC(=O)Nc3cccc(OC)c3)nc3ccccc3n12`: the Inhibition is listed as 3.37%. Consider `CCCCOc1ccc(-c2cc3c4nnc(SCC(=O)Nc5ccc(OC)cc5)n4ccn3n2)cc1`, for which the Inhibition turned out to be 3.4%. `O=S(=O)(c1ccc2nncn2c1)N(Cc1cc(F)cc(F)c1)c1ccc2c(c1)OCO2`: the Inhibition was found to be 2.54%. The same measure for `O=C(Cn1nc2ccc(SCc3ccc(Cl)cc3)nn2c1=O)Nc1ccc2c(c1)CCC2`: 7.4%; for `CCOc1ccc(-n2ccn3c(SC(C)C(=O)Nc4ccc(OC)cc4)nnc3c2=O)cc1` (stereo not given): 4.23%. Regarding `Cc1cc2nn(CC(=O)Nc3ccc(F)cc3Cl)c(=O)n2c(Nc2ccc(F)cc2)n1`, the Inhibition is 8.11%. On to `CCc1ccccc1NC(=O)Cn1nc2c(Sc3ccc(C)cc3C)nccn2c1=O`, for which the Inhibition is 0.47%. The same measure for `Cc1cc(C)c(NC(=O)Cn2nc3n(C)c(=O)c4c(c(-c5ccccc5)cn4C)n3c2=O)c(C)c1`: 0.24%. Next, `Cc1ccc(C)c(CN(c2ccc(F)c(F)c2)S(=O)(=O)c2cccn3cnnc23)c1`: 1.83%.

As to `CC(C)c1nnc2c(=O)n(CC(=O)Nc3ccccc3)c3ccccc3n12`, the Inhibition amounted to 3.67%. In the case of `COc1ccc(-c2cc3c4nn(CC(=O)Nc5ccc(OC)c(Cl)c5)c(=O)n4ccn3n2)cc1`, the Inhibition is reported as 32.01%.

Take `O=C(Cn1nc2ccc(Sc3cccc(F)c3)nn2c1=O)NCc1ccc(C(F)(F)F)cc1`: the Inhibition was 1.44%.

Regarding `CC(C)Cn1c(=O)c2sccc2n2c(=O)n(Cc3ccccc3Cl)nc12`, the Inhibition is listed as 1.39%. The same measure for `Cc1ccc(NC(=O)Cn2nc3c4cc(-c5ccc(Cl)cc5)nn4ccn3c2=O)cc1F`: -0.67%; for `CCc1nnc2c(SCC(=O)Nc3c(C)cc(C)cc3C)nc3ccccc3n12`: 1.5%. The same measure for `C=Cc1ccc(CN(c2ccc(Cl)cc2)S(=O)(=O)c2cccn3c(C)nnc23)cc1`: 0.36%; for `O=C(Cn1nc2nc(Nc3ccc(F)cc3)ccn2c1=O)N1CCCC1`: 0.53%.

For `COc1ccccc1N1CCN(C(=O)Cn2nc3ccc(-c4ccccc4)nn3c2=O)CC1`, the Inhibition amounted to 1.1%. With `COc1ccc(NC(=O)Cn2nc3ccc(-c4ccc(Cl)cc4)nn3c2=O)cc1OC`, the Inhibition is -2.47%. With `CC(C)CCn1c(=O)c2sccc2n2c(=O)n(CC(=O)NC(C)C)nc12`, the Inhibition was -0.52%. The same measure for `Cc1ccccc1CN(c1ccc(Cl)cc1)S(=O)(=O)c1cccn2c(C)nnc12`: 2.31%. The same measure for `CC(C)c1ccc(NC(=O)Cn2nc3c(N4CCCC4)nccn3c2=O)cc1`: 2.06%. Next, `Cc1ccc(-c2ccc3nn(Cc4nc(-c5ccc(OC(F)(F)F)cc5)no4)c(=O)n3n2)cc1`: 49.09%. For the compound `COc1cccc(Oc2nccn3c(=O)n(CC(=O)Nc4ccccc4C(F)(F)F)nc23)c1`, the Inhibition was determined as 1.07%. Next, `Cc1ccc(N(Cc2ccc(F)cc2)S(=O)(=O)c2ccc3nnc(C)n3c2)cc1`: 1.54%; `CCOC(=O)C1CCCN(C(=O)Cn2nc3n(CC(C)C)c(=O)c4sccc4n3c2=O)C1` (stereo not given): -1.48%. With `CCOC(=O)c1ccccc1NC(=O)Cn1nc2c(Oc3cccc(OC)c3)nccn2c1=O`, the Inhibition came to 0.95%. In the case of `Cc1nnc2ccc(S(=O)(=O)N(Cc3ccccc3F)c3ccc(F)cc3)cn12`, the Inhibition came to 1.21%. Next, `CCOc1ccc(NC(=O)Cn2nc3c4cc(-c5ccc(C)c(C)c5)nn4ccn3c2=O)cc1`: 0.04%; `Cc1nnc2c(SCC(=O)Nc3ccc(C#N)cc3)nc3ccccc3n12`: -1.44%; `CC(C)c1ccc(Oc2nc3ccccc3n3c(=O)n(CC(=O)Nc4ccc5c(c4)OCO5)nc23)cc1`: 1.68%.

Consider `Cc1nnc2c(=O)n(CC(=O)Nc3ccccc3F)c3ccccc3n12`, for which the Inhibition is recorded as 3.67%.

`CCOC(=O)c1ccccc1NC(=O)Cn1nc2c3cc(-c4ccc(Cl)cc4)nn3ccn2c1=O`: the Inhibition was 2.98%. The same measure for `O=c1c2nn(Cc3c(F)cccc3Cl)c(=O)n2ccn1-c1ccccc1`: 1.25%; for `CCCCn1c(=O)c2sccc2n2c(=O)n(CC(=O)N3CCC(Cc4ccccc4)CC3)nc12`: -1.21%; for `COc1cccc(-n2ccn3c(SCC(=O)c4c(C)[nH]c5ccccc45)nnc3c2=O)c1`: 3.81%. Next, `COc1ccc(CCn2c(=O)c3sccc3n3c(=O)n(CC(=O)c4ccccc4)nc23)cc1OC`: 0.73%; `Cc1cc(C)cc(Nc2nc(C)cc3nn(CC(=O)Nc4ccc(F)cc4F)c(=O)n23)c1`: 32.59%; `COc1ccc(-c2cc3c4nnc(SCC(=O)Nc5ccc(C)cc5Cl)n4ccn3n2)cc1`: 0.54%.
